Data on nine molecules can be found in PubChem BioAssay.

Several values for one entry are separate records, joined by “and”; a condition that tells them apart may be missing. Equal entries are not always repeated. Activity calls are given as the source filed them.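 How the source made its calls, unless noted: active means inhibition at or above 50% relative to wild type and mutant plate controls; inactive means inhibition below 50%.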

Test [1] is described as follows: inhibitors of TNFa-induced NFkB p65 translocation, primary screen, imaging, HUVEC, MLSMR starter and 10KST1 sets (AID 438;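 active means inhibition above 20% together with a positive visual image hit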;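 further: compound added about 3h40 before a 20 min TNFalpha stimulation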;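 on inhibition: signal is the nuclear over cytoplasmic p65 intensity ratio per well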). As to conditions: HUVEC TNFa-induced p65 nuclear translocation; cell count: measured here: nuclei count (cytotoxicity indicator), at 2.08 µM; inhibition: at 2 µM, stronger effect = higher value, 0% TNFa-plus-vehicle, 100% no-TNFa wells.
A short description of test [2]: inhibitors of mutant huntingtin aggregation, primary screen, imaging, exon1htt(103Q)mCFP cells, high-content imaging (AID 483;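 active means visual image review flags a hit and inhibition of aggregation exceeds 20%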;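 further: compound exposure lasted 3 days before fixation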;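 on nuclei count: percent of the per-plate median nuclei count of sample wells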). As to conditions: exon1htt(103Q)mCFP cell line, aggregate imaging, at 2 µM; inhibition of aggregation: stronger effect = higher value; nuclei count: measured here: cell count, toxicity.
Test [3] can be described thus: inhibitors of E-selectin induction by TNFa, primary screen, imaging, HUVEC, immunofluorescence, MLSMR starter and 10KST1 sets (AID 487;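 active means visually confirmed hit in the image check and inhibition above 20%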;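 on inhibition: signal is fraction of cell area covered by stained E-selectin grains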;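 on nuclei count: 100% = median nuclei count of all wells on the same plate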). As to conditions: HUVEC TNFalpha-induced E-selectin immunofluorescence imaging, at 2 µM; inhibition: stronger effect = higher value; nuclei count: measured here: cell number, toxicity.
The target in test [4] is Voltage-gated potassium channel subunit beta-2 (Rattus norvegicus) (UniProt P62483). Put plainly: KvBeta enzyme negative modulators, primary screen, biochemical, NADPH fluorescence (AID 622;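 active means fluorescence slope higher than the sample average by over 3 SD, cut at about -0.22 in these data, passing the limit was not always enough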;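 further: slope of raw intensity against log time taken from 70 to 1610 s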). As to conditions: recombinant KvBeta, 4-cyanobenzaldehyde reduction, at 10 µM, stronger effect = higher value.
Chain of Voltage-gated potassium channel subunit beta-2 (Rattus norvegicus) (P62483 whole entry, looked up): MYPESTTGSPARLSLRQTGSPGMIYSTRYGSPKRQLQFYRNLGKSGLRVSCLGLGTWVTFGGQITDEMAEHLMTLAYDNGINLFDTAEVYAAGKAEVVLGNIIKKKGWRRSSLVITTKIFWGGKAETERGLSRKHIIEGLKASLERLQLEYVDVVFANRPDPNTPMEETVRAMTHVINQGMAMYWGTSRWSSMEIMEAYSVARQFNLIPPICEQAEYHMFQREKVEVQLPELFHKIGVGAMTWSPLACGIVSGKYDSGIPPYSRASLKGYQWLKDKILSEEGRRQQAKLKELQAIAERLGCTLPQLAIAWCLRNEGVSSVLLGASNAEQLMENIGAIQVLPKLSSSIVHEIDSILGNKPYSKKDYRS
The target is the same in test [5]. Put plainly: KvBeta positive modulators, primary screen, biochemical, NADPH fluorescence (AID 623;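 active means NADPH fluorescence slope more negative than the mean of all samples by about 3 SD, 99.7% confidence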;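 further: fluorescence intensity change per second fitted from 20 to 320 s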). As to conditions: Recombinant KvBeta, NADPH fluorescence decrease slope, 10 min; at 10 µM; stronger effect = lower value.
Test [6] deals with Alpha-2C adrenergic receptor (Homo sapiens) (UniProt P18825). Put plainly: modulators of alpha2C/GIRK thallium flux, primary screen, cell-based, HEK293 alpha2C/GIRK1/2 (AID 624;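 active means fluorescence slope after compound addition differing from the mean of all screened samples at 99.7% confidence, in either direction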;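 further: slope of fluorescence ratio to pre-addition baseline per second over 15 to 24 s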). Particulars: thallium flux BTC fluorescence, at 10 µM, actives lie on both sides.
Chain of Alpha-2C adrenergic receptor (Homo sapiens) (P18825 whole entry, looked up): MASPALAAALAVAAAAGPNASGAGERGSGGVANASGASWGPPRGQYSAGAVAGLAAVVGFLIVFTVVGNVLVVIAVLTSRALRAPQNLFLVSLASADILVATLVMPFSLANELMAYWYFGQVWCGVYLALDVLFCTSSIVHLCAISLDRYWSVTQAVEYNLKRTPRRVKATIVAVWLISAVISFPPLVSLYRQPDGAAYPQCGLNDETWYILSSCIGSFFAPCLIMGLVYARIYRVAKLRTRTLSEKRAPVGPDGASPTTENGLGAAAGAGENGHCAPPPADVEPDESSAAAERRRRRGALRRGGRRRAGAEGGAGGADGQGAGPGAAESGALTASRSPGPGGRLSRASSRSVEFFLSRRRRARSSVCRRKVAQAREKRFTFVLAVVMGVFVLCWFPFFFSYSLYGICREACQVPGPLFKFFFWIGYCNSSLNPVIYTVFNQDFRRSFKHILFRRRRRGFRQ
A short description of test [7]: inhibitors of larval lipid processing in zebrafish, primary screen, whole organism, PED6 fluorescence, gall bladder and intestine (AID 686;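 active means a full or partial loss of lipid-probe fluorescence in the fish gall bladder, intestine or both, judged by eye; inactive means no fluorescence loss, or compound toxic to the fish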;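 further: larvae 5 to 7 days old with five fish per well; signal comes from phospholipase A2 cleavage of quenched PED6 carried via bile; overnight exposure to compound and PED6 before scoring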). Particulars: Zebrafish larvae PED6 lipid processing, fluorescence scoring; screened at 20 µM (by protocol).
Test [8] in a line: inhibitors of Chlamydomonas gravitaxis, primary screen, whole organism, Chlamydomonas reinhardtii, WT vs cilia-less mutant, absorbance, 96-well (AID 463189).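 Further: 0% = wild type cc124 cells in DMSO and 100% = ciliumless bld1 mutant cells.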 Particulars: OD600 absorbance, 2 days, at 10 µM, stronger effect = higher value.
Test [9] is described as follows: inhibitors of Sendai virus-induced IRF3 signaling, primary screen, TLR/RLR signaling modifier project, cell-based, Sendai virus stimulus, luciferase, 10K MLSCN set (AID 602276;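 active means inhibition at or above 50% at 10 µM; inactive means inhibition below 50%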;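 further: firefly luciferase from ISG56 promoter only with Renilla not read in this screen; 0% = Sendai virus plus DMSO and 100% = medium plus DMSO without virus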). As to conditions: HEK293 RL24 IRF3 luciferase reporter, at 10 µM, stronger effect = higher value. A general note: Reporter assays use an easily measured gene product as a stand-in for the process of interest.

Test [10] can be described thus: inhibitors of poly I:C-induced TLR3 signaling, primary screen, cell-based, poly I:C stimulus, luciferase, 10K MLSCN set (AID 602277;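 active means inhibition of the reporter signal at or above 50%; inactive means inhibition below 50%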). Particulars: HEK293-TLR3 RL24 IRF3 luciferase reporter, at 10 µM, stronger effect = higher value.
The nature of test [11]: DUSP6 inhibitors restoring Erk phosphorylation by chemical complementation, primary imaging in DUSP6-transfected HeLa (AID 609;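 active means compounds giving at least 50% inhibition in the cell-based MKP-3 phosphatase rescue imaging test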;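 on inhibition: phospho-Erk level distribution per well compared with pooled transfected vehicle control wells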). As to conditions: HeLa MKP-3 transfected, phospho-Erk imaging KS statistic, at 10 µM, cells stimulated with TPA for 15 min.
For test [12], the target named is Dual specificity protein phosphatase 6 (Homo sapiens) (UniProt Q16828). The description is as above. Particulars: HeLa MKP-3 transfected, phospho-Erk imaging KS statistic; at 10 µM; stronger effect = higher value; cells stimulated with TPA for 15 min.
Chain of Dual specificity protein phosphatase 6 (Homo sapiens) (Q16828 whole entry, looked up): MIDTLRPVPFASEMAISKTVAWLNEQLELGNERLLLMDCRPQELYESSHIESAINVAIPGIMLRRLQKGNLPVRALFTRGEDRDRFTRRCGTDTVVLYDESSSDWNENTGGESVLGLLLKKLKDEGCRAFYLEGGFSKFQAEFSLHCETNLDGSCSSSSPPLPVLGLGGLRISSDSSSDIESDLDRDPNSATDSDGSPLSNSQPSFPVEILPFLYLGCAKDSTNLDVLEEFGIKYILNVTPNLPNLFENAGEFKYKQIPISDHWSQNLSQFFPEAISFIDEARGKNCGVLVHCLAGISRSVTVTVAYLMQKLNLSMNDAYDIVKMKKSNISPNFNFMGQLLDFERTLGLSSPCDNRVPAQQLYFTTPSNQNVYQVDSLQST
In test [13] the target is Muscarinic acetylcholine receptor M4 (Homo sapiens) (UniProt P08173). The test is described as follows: compounds altering M4/GIRK thallium flux, either direction, primary screen, M4 allosteric agonist project, cell-based, HEK293 M4/GIRK, BTC-AM (AID 625;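 active means fluorescence slope after compound addition differing from the mean of all tested samples at 99.7% confidence, mostly higher but some lower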;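 further: thallium influx through GIRK channels coupled to M4 in HEK293 cells with BTC-AM dye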). As to conditions: at 10 µM, actives lie on both sides.
Chain of Muscarinic acetylcholine receptor M4 (Homo sapiens) (P08173 whole entry, looked up): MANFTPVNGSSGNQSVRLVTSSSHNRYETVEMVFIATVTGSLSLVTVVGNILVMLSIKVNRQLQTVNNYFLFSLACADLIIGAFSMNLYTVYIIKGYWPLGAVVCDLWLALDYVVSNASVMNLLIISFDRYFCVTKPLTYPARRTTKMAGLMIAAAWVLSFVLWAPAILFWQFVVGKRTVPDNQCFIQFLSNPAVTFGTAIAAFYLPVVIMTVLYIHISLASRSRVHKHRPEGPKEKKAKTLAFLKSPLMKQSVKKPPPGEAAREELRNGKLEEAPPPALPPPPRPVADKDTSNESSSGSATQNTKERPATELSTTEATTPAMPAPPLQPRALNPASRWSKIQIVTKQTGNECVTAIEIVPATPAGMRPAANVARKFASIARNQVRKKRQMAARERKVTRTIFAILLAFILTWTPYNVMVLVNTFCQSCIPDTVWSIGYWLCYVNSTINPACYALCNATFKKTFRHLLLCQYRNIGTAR
The mark [14] stands for this setting: measured here: cell density z-score.
The mark [15] stands for this setting: measured here: nuclear c-Myc green intensity z-score.
Where [16] appears, read: measured here: nuclear pErk red intensity z-score, stronger effect = higher value.

For orientation: inhibition means the relative decrease from the control value, in per cent. Regarding `Cc1cc(C)n(S(=O)(=O)Cc2ccccc2)n1`, the cell count in test [1] was determined as 495. Moreover, the inhibition in test [1] is 0.8% (inactive); in test [3], -49.2% (inactive); in test [8], -10% (inactive); in test [9] it was 15% (inactive); in test [10] it was 14.8% (inactive). In [2], the inhibition of aggregation is -5.2% (inactive). Also, the figures for the nuclei count in [2] and in test [3] were 100% and 105%, respectively. Moreover, the fluorescence slope in [4] is -0.531 (inactive). Also, the NADPH fluorescence slope in test [5] is -1.7e-05 (inactive). Moreover, the slope in [6] was 0.00447 (inactive). Moreover, in [7], the call was inactive.

As for `O=C(c1ccc2c(c1)OCCO2)N1CCCCC1`, the cell count in test [1] was determined as 580. Besides, the inhibition is -15% (inactive) in [1]; -38.6% (inactive) in [3]; -4.88% (inactive) in test [8]; 8.03% (inactive) in [9]; 18.3% (inactive) in test [10]. In addition, the inhibition of aggregation in [2] was -3.4% (inactive). Moreover, the nuclei count in test [2] stood at 106%; in test [3], 122%. The fluorescence slope in [4] is -0.406 (inactive). In test [5], the NADPH fluorescence slope is 1.1e-06 (inactive). Further, the slope in [6] is 0.00377 (inactive).

As for `COc1ccc(C(=O)NCCCCCC(=O)O)cc1OC`, the cell count in test [1] came to 687. In addition, the inhibition in [1] was -15.7% (inactive); in test [3], -46.5% (inactive); in test [12], 18.9% (inactive); in test [8], 32.7% (inactive); in test [9], 3.62% (inactive); in test [10], 12.3% (inactive). Moreover, the inhibition of aggregation in [2] is 12.2% (inactive). Further, the results for the nuclei count in [2] and in [3] were 93% and 119%, respectively. Moreover, the z-score in test [11] (setting [14]) was -0.456; in test [11] (setting [15]) it was -0.271; in test [11] (setting [16]), 0.551. Also, the results for the fluorescence slope in test [4] and in test [13] were -0.427 (inactive) and 0.00503 (inactive), respectively. Moreover, in test [5], the NADPH fluorescence slope is -3.8e-05 (inactive). Also, the molecule was called inactive in test [7].

For `O=C(O)c1cc(=O)c2c(OCC(O)COc3cccc4oc(C(=O)O)cc(=O)c34)cccc2o1`, the cell count in [1] turned out to be 472. Also, the inhibition was -2.9% (inactive) in test [1]; -78.3% (inactive) in test [3]; 5.42% (inactive) in test [12]; -9.3% (inactive) in test [8]; 13.2% (inactive) in test [9]; 13.9% (inactive) in test [10]. The nuclei count in test [3] is 106%. In addition, the z-score in test [11] (setting [14]) is -1.42; in test [11] (setting [15]), 1.02; in test [11] (setting [16]) it was -0.69. Further, the fluorescence slope in [4] was -0.505 (inactive). In addition, in test [5], the NADPH fluorescence slope was -6.1e-05 (inactive). Besides, in test [6], the slope was 0.0051 (inactive). In addition, the molecule was classed as inactive in test [7].

On to `Fc1cc(F)c(F)c(SCCc2ccncc2)c1F`, for which, in test [1], the cell count stood at 541. Moreover, the inhibition in test [1] is -0.9% (inactive); in test [12], -7.28% (inactive); in test [8], 97.5% (active); in test [9], 7% (inactive); in test [10], -1.64% (inactive). Moreover, the inhibition of aggregation in test [2] was -11.2% (inactive). For the same molecule, the nuclei count in [2] was 104%. For the same molecule, the z-score in [11] (setting [14]) is 0.361; in test [11] (setting [15]) it was 0.923; in [11] (setting [16]), 0.0696. The fluorescence slope in test [4] is -0.422 (inactive). In test [5], the NADPH fluorescence slope is -1.5e-05 (inactive). For the same molecule, the slope in test [6] was 0.0056 (inactive). The outcome in [7] was inactive.

Turning to `Cc1cnc(NC(=O)C2=C(O)c3ccccc3S(=O)(=O)N2C)s1`, in [1], the cell count was determined as 640. The inhibition is 4.7% (inactive) in test [1]; -46.4% (inactive) in test [3]; 30.1% (inactive) in [12]; 0.844% (inactive) and -7.88% (inactive) in [8]; 15.5% (inactive) in [9]; 32.8% (inactive) in [10]. Besides, the nuclei count in test [3] turned out to be 112%. The z-score was -0.158 in [11] (setting [14]), 0.936 in test [11] (setting [15]) and -1.17 in [11] (setting [16]). Besides, in [4], the fluorescence slope is -0.427 (inactive). The NADPH fluorescence slope in test [5] is -1.4e-05 (inactive). Moreover, in [6], the slope was 0.00455 (inactive). Besides, the outcome in test [7] was inactive.

Consider `COc1cc2nc(N3CCN(C(=O)c4ccco4)CC3)nc(N)c2cc1OC`, for which the cell count in [1] stood at 679. For the same molecule, the inhibition in test [1] was 3% (inactive); in test [3], -130% (inactive); in [12], 9.37% (inactive); in test [8], -2.52% (inactive); in test [9], -4.12% (inactive); in test [10] it was 19.3% (inactive). In addition, the nuclei count in test [3] is 128%. Further, the z-score is 1.25 in [11] (setting [14]), -0.94 in test [11] (setting [15]) and -1.9 in test [11] (setting [16]). In addition, the fluorescence slope in test [4] is -0.4 (inactive). Further, the NADPH fluorescence slope in test [5] was -1.8e-05 (inactive). Further, the slope in test [6] is 0.00375 (inactive). In test [7], the call was inactive.

With `O=c1cc(NCc2ccccc2)nc2n1CCCS2`, the cell count in test [1] stood at 572. For the same molecule, the inhibition in test [1] was -1.5% (inactive); in test [12], -4.7% (inactive); in test [8], 4.05% (inactive); in test [9] it was -14.4% (inactive); in test [10], -33.9% (inactive). Moreover, the inhibition of aggregation in [2] is -16.3% (inactive). In test [2], the nuclei count turned out to be 94.5%. Besides, the figures for the z-score in test [11] (setting [14]), in test [11] (setting [15]) and in test [11] (setting [16]) were -0.588, -0.473 and -1.35, respectively. For the same molecule, the fluorescence slope in test [4] is -0.506 (inactive). Besides, the NADPH fluorescence slope in test [5] was -0.000115 (inactive). Also, in test [6], the slope was 0.00575 (inactive). Moreover, in test [7], the outcome was inactive.

Regarding `COC(=O)C1=C(C)NC(C)=C(C(=O)OC)C1c1ccccc1[N+](=O)[O-]`, in [1], the cell count is 548. For the same molecule, the inhibition in test [1] was -5.5% (inactive); in test [3], -80.3% (inactive); in test [12], 13.3% (inactive); in test [8] it was -13.6% (inactive) and -16.5% (inactive); in [9], 12.4% (inactive); in test [10], 13.4% (inactive). In [3], the nuclei count worked out at 116%. In addition, the results for the z-score in test [11] (setting [14]), in test [11] (setting [15]) and in test [11] (setting [16]) were 1.16, 0.789 and -0.998, respectively. For the same molecule, the fluorescence slope in [4] was -0.461 (inactive). In [5], the NADPH fluorescence slope is -1.4e-05 (inactive). Further, the slope in test [6] was 0.00935 (inactive). For the same molecule, the result in test [7] was inactive.
